According to PubChem BioAssay (Tox21):
Inconclusive results are not listed. Activity calls are given as the source filed them. Unless noted, calls come from the whole dose curve; as a rule, active = well fitted curve in the direction sought with a large enough effect in the repeat runs; inconclusive = weak or mixed curves; inactive = no such curve, though single readings can be large; an effect the other way counts as inactive or inconclusive.

Legend:
[1] = qHTS assay for small molecule agonists of the p53 signaling pathway (AID 651631; calls by dose curve; note: nearly all actives have a fitted effect of over 15% in size)
Summary of the method: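 Fluorescence intensity from cleaved LiveBLAzer B/G substrate (2 h, room temperature) served as the signal. Beforehand, HCT-116 reporter cells bearing p53 response elements were treated 16 h at 37 °C with DMSO-dissolved compounds.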

[2] = qHTS assay for small molecules that induce genotoxicity in human embryonic kidney cells expressing luciferase-tagged ATAD5 (AID 651632); note: nearly all actives have a fitted effect of over 15% in size
Summary of the method: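 Luminescence read-out: after 16 hr compound exposure at 37C, ATAD5-luciferase HEK293T cells received Amplite, 30 min RT, then CCD imaging. A rise in signal marks genotoxic stress.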

[3] = qHTS assay for small molecule agonists of the p53 signaling pathway - cell viability (AID 651633; calls by dose curve;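 note: p53RE-bla HCT reporter cells with a stable beta-lactamase p53 reporter; series mostly up to about 83 µM; nearly all actives have a fitted effect of over 30% in size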)
Summary of the method: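 Viability counter-read: CellTiter-Glo luminescence (30 min, room temperature) in the same p53RE-bla plates. These plates had been exposed to compounds for 16 h at 37 C.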

[4] = qHTS assay for small molecules that induce genotoxicity in human embryonic kidney cells expressing luciferase-tagged ATAD5 - cell viability (AID 651634; calls by dose curve; note: nearly all actives have a fitted effect of over 25% in size)
Summary of the method: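 HEK293T ATAD5-luc cells, 2,000/well; compound 15.5 hr, 37C/5% CO2; CellTiter-Fluor 30 min, 37C; fluorescence read.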

[5] = qHTS assay for small molecule disruptors of the mitochondrial membrane potential - cell viability (AID 720634; calls by dose curve;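 note: human HepG2 liver cancer cells; series mostly up to about 83 µM; nearly all actives have a fitted effect of over 20% in size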)
Summary of the method: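 Luminescence from CellTiter-Glo (ATP content) gave viability in HepG2 cells, read in the same wells as the MMP dye assay after 1 hr compound exposure at 37 C.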

[6] = qHTS assay for small molecule disruptors of the mitochondrial membrane potential (AID 720635); note: potency is the fitted concentration of half-maximal effect
Summary of the method: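 Mitochondrial membrane potential tracked with Mito-MPS dye, red aggregates (ex 540/em 590 nm) against green monomers (ex 490/em 535 nm). Compound treatment 1 hr at 37C, dye 30 min in HepG2.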

[7] = qHTS assay to test for compound auto fluorescence at 535 nm (green) in HepG2 cells (AID 720675)
[8] = qHTS assay to test for compound auto fluorescence at 460 nm (blue) in HEK293 cells (AID 720678)
Summary of the method: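 HEK293 cells (2,000 per well, medium with 10% dialyzed FBS) attached for 4-5 hr at 37C, then received compound and stood overnight at 37C, 5% CO2. Blue fluorescence was read at Ex/Em 405/460 nm and expressed relative to triamterene.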

[9] = qHTS assay to test for compound auto fluorescence at 590 nm (red) in HEK293 cells (AID 720679)
Summary of the method: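 HEK293 cells (2,000/well, medium with 10% dialyzed FBS) attached for 4-5 hr at 37C, received 23 nL compound and were incubated overnight at 37C, 5% CO2. Red fluorescence was then read at 540/590nm Ex/Em, referenced to Rose Bengal sodium.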

[10] = qHTS assay to test for compound auto fluorescence at 590 nm (red) in HepG2 cells (AID 720674)
Summary of the method: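 We screened compounds on adherent HepG2 cells, incubating them for an hour at 37 C in 5% CO2 before reading emission at 590 nm under 540 nm excitation; values reflect equivalence to Rose Bengal sodium fluorescence.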
% is set by controls: 0 for no effect and ±100 for the full control effect.

CCCOCCC
inactive: Potency [1] | Potency [2] | Potency [3] | Potency [4] | Potency [5] | Potency [6] | outcome [7] | outcome [8] | outcome [9]

CCOC(=O)NCCC[Si](OCC)(OCC)OCC
inactive: Potency [1] | Potency [2] | Potency [3] | Potency [4] | Potency [5] | outcome [10] | outcome [7] | outcome [8] | outcome [9]

O=C1CCCc2ccccc21
inactive: Potency [1] | Potency [2] | Potency [3] | Potency [4] | Potency [5] | Potency [6] | outcome [7] | outcome [8] | outcome [9]

CC/C=C\CCOC(=O)C(C)C
inactive: Potency [1] | Potency [2] | Potency [3] | Potency [4] | Potency [5] | outcome [10] | outcome [7] | outcome [8] | outcome [9]

COC(=O)c1ccc(OC)cc1
inactive: Potency [1] | Potency [2] | Potency [3] | Potency [4] | Potency [5] | Potency [6] | outcome [10] | outcome [7] | outcome [9]

CC(=O)N[C@@H](CC(C)C)C(=O)O
inactive: Potency [1] | Potency [2] | Potency [3] | Potency [4] | Potency [5] | Potency [6] | outcome [10] | outcome [7] | outcome [8] | outcome [9]

CCN[C@H]1CN(CCCOC)S(=O)(=O)c2sc(S(N)(=O)=O)cc21
inactive: Potency [1] | Potency [2] | Potency [3] | Potency [4] | Potency [5] | Potency [6] | fluorescence, relative to Rose Bengal [10] -0.145% [at 18.6 µM] | fluorescence, % of fluorescein control [7] -0.244% [at 18.6 µM] | fluorescence, % of triamterene [8] 0.009% [at 18.6 µM] | fluorescence, % of fluorescent control [9] 0.0594% [at 18.6 µM]

Oc1ccccc1C=NCc1ccccc1
active: Potency [6] 21.1 µM
inactive: Potency [1] | Potency [2] | Potency [3] | Potency [4] | Potency [5] | outcome [10] | outcome [7] | outcome [8] | outcome [9]

COc1cc(Cl)ccc1Cl
inactive: Potency [1] | Potency [2] | Potency [3] | Potency [4] | Potency [5] | outcome [7] | outcome [8] | outcome [9]

COc1cc2c(cc1N)oc1ccccc12
inactive: Potency [1] | Potency [2] | Potency [3] | Potency [4] | outcome [10] | outcome [7] | outcome [9]

Cc1cc(NS(=O)(=O)c2ccc(N)cc2)nc(C)n1
inactive: Potency [1] | Potency [2] | Potency [3] | Potency [4] | Potency [5] | outcome [7] | outcome [8] | outcome [9]

NNS(=O)(=O)c1ccc(Oc2ccc(S(=O)(=O)NN)cc2)cc1
inactive: Potency [1] | Potency [2] | Potency [3] | Potency [4] | Potency [5] | outcome [10] | outcome [7] | outcome [8] | outcome [9]

CCCCNC(=S)NCCCC
inactive: Potency [1] | Potency [2] | Potency [3] | Potency [5] | Potency [6] | outcome [10] | outcome [7] | outcome [8] | outcome [9]

CCCCCCCCOC(=O)CCCCCCCCC(=O)OCCCCCCCC
inactive: Potency [1] | Potency [2] | Potency [3] | Potency [4] | Potency [5] | outcome [10] | outcome [7] | outcome [8] | outcome [9]

COc1cc(N)c(Cl)cc1C(=O)NC1CCN(Cc2ccccc2)CC1
inactive: Potency [1] | Potency [2] | Potency [3] | Potency [4] | Potency [5] | fluorescence, relative to Rose Bengal [10] -0.629% [at 18.6 µM] | fluorescence, % of fluorescein control [7] 0.0143% [at 18.6 µM] | fluorescence, % of triamterene [8] 0.111% [at 18.6 µM] | fluorescence, % of fluorescent control [9] -0.139% [at 18.6 µM]

COC(C)CCO (centres undefined)
inactive: Potency [1] | Potency [2] | Potency [3] | Potency [4] | outcome [10] | outcome [7] | outcome [8] | outcome [9]

COC(=O)N[C@H](C(=O)N[C@@H](Cc1ccccc1)[C@@H](O)CN(Cc1ccc(-c2ccccn2)cc1)NC(=O)[C@@H](NC(=O)OC)C(C)(C)C)C(C)(C)C
inactive: Potency [1] | Potency [2] | Potency [3] | Potency [4] | outcome [10] | outcome [7] | outcome [8] | outcome [9]

NC(Cc1ccc(F)cc1)C(=O)O (centres undefined)
inactive: activation [1] -4.8% [at 8.3 µM] | activation [2] 3.53% [at 8.08 µM] | activity change, negative = cytotoxicity [3] 33% [at 8.08 µM] | activity, negative = cytotoxicity [4] 10.7% [at 8.08 µM] | activity change, negative = cytotoxicity [5] -3.31% [at 8.08 µM] | fluorescence, relative to Rose Bengal [10] 0.0373% [at 3.72 µM] | fluorescence, % of fluorescein control [7] -0.0482% [at 3.72 µM] | fluorescence, % of triamterene [8] -0.105% [at 3.72 µM] | fluorescence, % of fluorescent control [9] 0.0934% [at 3.72 µM]
